# Data taken from PubChem BioAssay (EPA / NIEHS).
# Calls of active or inactive are those of the source. The calls were made as follows: active = hit-call score of the fitted dose curve at least 0.9, where 1 is the maximum; inactive = score below 0.9.
# Experiment: APR_HepG2_p53Act_24hr: Apredica 24-hour HepG2 Assay for p53 Activation (AID 2282913);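 also: p53 protein immunofluorescence averaged per cell in HepG2 with Hoechst nuclei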
# Conditions: high-content imaging, actives raise or lower the signal
# How it was run: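 Following 24 hr dosing of HepG2 at 0.39–200 uM, the cells undergo formaldehyde fixation, Triton permeabilization and multiplexed antibody labeling that includes p53 (Cy5). Signal from the imaging is referenced to DMSO solvent controls.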
Compound,outcome,AC50
CCC(C)c1ccc(O)cc1 (configuration not stated),inactive,–
c1ccc2c(c1)oc1ccccc12,inactive,–
CCCSC(=O)N(CCC)CCC,inactive,–
CCCCCCCCn1sccc1=O,–,3.62 µM (active)
O=C(O)C1C2CCC(O2)C1C(=O)O (configuration not stated),–,24.4 µM (active)
Oc1ccc2ccc3cccc4ccc1c2c34,–,49.1 µM (active)

# Experiment: APR_HepG2_CellCycleArrest_72hr: Apredica 72-hour HepG2 Assay for Cell Cycle Arrest (AID 2282914)
# Conditions: high-content imaging, actives raise or lower the signal
# How it was run: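 Using multiplexed high-content imaging, HepG2 nuclei stained with Hoechst 33342 (2 ug/mL) were analysed for DNA content after fixation and permeabilization. Treatment lasted 72 hr across 0.39–200 uM in duplicate with final DMSO 0.5% v/v; DMSO served as negative control.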
Compound,outcome,AC50
O=[N+]([O-])c1ccc(Oc2ccc(Cl)cc2Cl)cc1,inactive,–
Cn1cc(-c2ccccc2)c(=O)c(-c2cccc(C(F)(F)F)c2)c1,–,107 µM (active)
CN(C)c1ccccc1,inactive,–
Oc1ccccc1Cl,inactive,–
C=CCc1ccc2c(c1)OCO2,inactive,–
CCCCCCCCCCCCCN1CC(C)OC(C)C1 (configuration not stated),–,70.4 µM (active)
Nc1cc(Cl)cc(C(=O)O)c1Cl,inactive,–
Nc1ccc(Cl)cc1N,–,1.46 µM (active)
CC(C)N(Cc1ccccc1)C(=O)C(C)(C)C,inactive,–
ClCCOCCCl,inactive,–
CO[C@@H]1[C@H](OC(=O)NC(=O)CCl)CC[C@]2(CO2)[C@H]1[C@@]1(C)O[C@@H]1CC=C(C)C,inactive,–
CCOc1cccc(C2(N3CCN(c4ccccc4)CC3)CCC(C)CC2)c1 (configuration not stated),inactive,–
CCC12COCN1COC2,inactive,–
CS(=O)(=O)NC(=O)c1cc(Oc2ccc(C(F)(F)F)cc2Cl)ccc1[N+](=O)[O-],inactive,–
ClC1=C(Cl)C2(Cl)C3C(Cl)C=CC3C1(Cl)C2(Cl)Cl (configuration not stated),–,26.7 µM (active)
Cc1ccc([N+](=O)[O-])cc1,inactive,–
O=C(N[C@H](c1ccccc1)[C@@H]1CN2CCC1CC2)c1c(Cl)ccc(C(F)(F)F)c1Cl,–,30.6 µM (active)
CCCCOC(=O)c1ccccc1C(=O)OCc1ccccc1,–,92.5 µM (active)
O=C1CCCO1,inactive,–
c1ccc(N=Nc2ccccc2)cc1,inactive,–
CN(C)[C@@H]1C(=O)C(C(N)=O)=C(O)[C@@]2(O)C(=O)C3=C(O)c4c(O)cccc4[C@@](C)(O)[C@H]3C[C@@H]12,inactive,–
CCC(C)c1ccc(O)cc1 (configuration not stated),inactive,–
c1ccc2c(c1)oc1ccccc12,inactive,–
CCCSC(=O)N(CCC)CCC,inactive,–
CCCCCCCCn1sccc1=O,inactive,–
O=C(O)C1C2CCC(O2)C1C(=O)O (configuration not stated),inactive,–
Oc1ccc2ccc3cccc4ccc1c2c34,inactive,–

# Experiment: APR_HepG2_CellLoss_72hr: Apredica 72-hour HepG2 Assay for Cell Loss (AID 2282915)
# Conditions: high-content imaging
# How it was run: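 HepG2 cells were exposed for 72 hr to compounds at 0.39–200 uM (ten concentrations, duplicate) in 0.5% v/v final DMSO. Nuclei were stained with Hoechst 33342 after 3.7% formaldehyde fixation, imaged at 20x, and counted; fits bidirectional versus DMSO.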
Compound,AC50,outcome
O=[N+]([O-])c1ccc(Oc2ccc(Cl)cc2Cl)cc1,89.7 µM (active),–
Cn1cc(-c2ccccc2)c(=O)c(-c2cccc(C(F)(F)F)c2)c1,64.3 µM (active),–
CN(C)c1ccccc1,–,inactive
Oc1ccccc1Cl,–,inactive
C=CCc1ccc2c(c1)OCO2,–,inactive
CCCCCCCCCCCCCN1CC(C)OC(C)C1 (configuration not stated),78.9 µM (active),–
Nc1cc(Cl)cc(C(=O)O)c1Cl,–,inactive
Nc1ccc(Cl)cc1N,1.1 µM (active),–
CC(C)N(Cc1ccccc1)C(=O)C(C)(C)C,–,inactive
ClCCOCCCl,–,inactive
CO[C@@H]1[C@H](OC(=O)NC(=O)CCl)CC[C@]2(CO2)[C@H]1[C@@]1(C)O[C@@H]1CC=C(C)C,–,inactive
CCOc1cccc(C2(N3CCN(c4ccccc4)CC3)CCC(C)CC2)c1 (configuration not stated),–,inactive
CCC12COCN1COC2,–,inactive
CS(=O)(=O)NC(=O)c1cc(Oc2ccc(C(F)(F)F)cc2Cl)ccc1[N+](=O)[O-],–,inactive
ClC1=C(Cl)C2(Cl)C3C(Cl)C=CC3C1(Cl)C2(Cl)Cl (configuration not stated),56 µM (active),–
Cc1ccc([N+](=O)[O-])cc1,–,inactive
O=C(N[C@H](c1ccccc1)[C@@H]1CN2CCC1CC2)c1c(Cl)ccc(C(F)(F)F)c1Cl,64 µM (active),–
CCCCOC(=O)c1ccccc1C(=O)OCc1ccccc1,60.3 µM (active),–
O=C1CCCO1,–,inactive
c1ccc(N=Nc2ccccc2)cc1,–,inactive
CN(C)[C@@H]1C(=O)C(C(N)=O)=C(O)[C@@]2(O)C(=O)C3=C(O)c4c(O)cccc4[C@@](C)(O)[C@H]3C[C@@H]12,–,inactive
CCC(C)c1ccc(O)cc1 (configuration not stated),–,inactive
c1ccc2c(c1)oc1ccccc12,–,inactive
CCCSC(=O)N(CCC)CCC,–,inactive
CCCCCCCCn1sccc1=O,5.76 µM (active),–
O=C(O)C1C2CCC(O2)C1C(=O)O (configuration not stated),21.5 µM (active),–
Oc1ccc2ccc3cccc4ccc1c2c34,84 µM (active),–

# Experiment: APR_HepG2_P-H2AX_72hr: Apredica 72-hour HepG2 Assay for H2AX Phosphorylation (AID 2282916);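 also: phospho-histone H2A.x immunostain intensity per cell marking DNA damage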
# Conditions: imaging, actives raise or lower the signal
# How it was run: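 Phospho-histone H2A.x immunofluorescence, multiplexed with Hoechst and c-Jun, quantified by high-content imaging. Compounds applied to HepG2 for 72 h across ten concentrations (0.39–200 uM, 0.5% DMSO), in duplicate; DMSO baseline.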
Compound,outcome,AC50
O=[N+]([O-])c1ccc(Oc2ccc(Cl)cc2Cl)cc1,inactive,–
Cn1cc(-c2ccccc2)c(=O)c(-c2cccc(C(F)(F)F)c2)c1,inactive,–
CN(C)c1ccccc1,inactive,–
Oc1ccccc1Cl,inactive,–
C=CCc1ccc2c(c1)OCO2,inactive,–
CCCCCCCCCCCCCN1CC(C)OC(C)C1 (configuration not stated),inactive,–
Nc1cc(Cl)cc(C(=O)O)c1Cl,inactive,–
Nc1ccc(Cl)cc1N,–,5.9 µM (active)
CC(C)N(Cc1ccccc1)C(=O)C(C)(C)C,inactive,–
ClCCOCCCl,inactive,–
CO[C@@H]1[C@H](OC(=O)NC(=O)CCl)CC[C@]2(CO2)[C@H]1[C@@]1(C)O[C@@H]1CC=C(C)C,inactive,–
CCOc1cccc(C2(N3CCN(c4ccccc4)CC3)CCC(C)CC2)c1 (configuration not stated),inactive,–
CCC12COCN1COC2,–,82.1 µM (active)
CS(=O)(=O)NC(=O)c1cc(Oc2ccc(C(F)(F)F)cc2Cl)ccc1[N+](=O)[O-],inactive,–
ClC1=C(Cl)C2(Cl)C3C(Cl)C=CC3C1(Cl)C2(Cl)Cl (configuration not stated),–,65.9 µM (active)
Cc1ccc([N+](=O)[O-])cc1,inactive,–
O=C(N[C@H](c1ccccc1)[C@@H]1CN2CCC1CC2)c1c(Cl)ccc(C(F)(F)F)c1Cl,–,44 µM (active)
CCCCOC(=O)c1ccccc1C(=O)OCc1ccccc1,inactive,–
O=C1CCCO1,inactive,–
c1ccc(N=Nc2ccccc2)cc1,inactive,–
CN(C)[C@@H]1C(=O)C(C(N)=O)=C(O)[C@@]2(O)C(=O)C3=C(O)c4c(O)cccc4[C@@](C)(O)[C@H]3C[C@@H]12,inactive,–
CCC(C)c1ccc(O)cc1 (configuration not stated),inactive,–
c1ccc2c(c1)oc1ccccc12,inactive,–
CCCSC(=O)N(CCC)CCC,inactive,–
CCCCCCCCn1sccc1=O,–,4.92 µM (active)
O=C(O)C1C2CCC(O2)C1C(=O)O (configuration not stated),–,22.2 µM (active)
Oc1ccc2ccc3cccc4ccc1c2c34,–,50.3 µM (active)
